Bioassay records from PubChem.
HCV inhibitor = HCV inhibition; Potency, µM (titrated, usually from 41.8 µM), hits mostly inhibitors; Huh7.5.1 HCVcc-Cre infection, luciferase reporter, 44 h; 340,000 tested, 3.4% active; AID 651820
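Seed cells (1,000/well) for 4 h; treat with compound and infect with HCVcc-Cre, moi about 0.5. Incubate 44 h, then detect luciferase activity.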
Shiga inhibitor = Shiga toxin inhibition; Vero cells, Shiga toxin protein synthesis inhibition reporter; inhibition, % at 38.7 µM; 290,000 tested, 9.2% active; AID 2315; in the data active = inhibition mostly above about 28%, no sharp cut-off; inactive = mostly below about 43%
HCMV inh = human cytomegalovirus inhibition; AID 1259415; activity change, negative = inhibition, % at 57.5 µM; 410,000 tested, 4.5% active; HFF cells, HCMV-luciferase reporter, 72 h; active compounds read low; in the data active = activity change below about -60%; inconclusive = no clear call, values can overlap the other calls; inactive = above about -39%
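HFF cells seeded 16 h at 37C, treated with compounds, infected with luciferase-reporter HCMV at MOI 1 PFU/cell; luciferase read at 72 h post infection, normalized to buffer-only and Salinomycin controls.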
Pf growth 48h = inhibits P. falciparum growth in the first generation, 48 h; P. falciparum luciferase growth in erythrocytes, 48 h; Potency, µM (highest dose often 28.7 µM), hits mostly inhibitors; 310,000 tested, 5.9% active
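Firefly luciferase activity from engineered P. falciparum reports growth; inhibitors lower the luminescent signal. Cultures contained 2% hematocrit erythrocytes at 0.1% final parasitemia.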
CHX counter = counter-screen hit for Shiga toxin inhibitors, cycloheximide. cell reporter, cycloheximide protein synthesis inhibition counterscreen. max response, %. 300,000 tested, 12% active. AID 2314; in the data active = max response mostly above about 13%, no sharp cut-off; inactive = mostly below about 14%; also: read at 38.3 µM for the half of the compounds with a filed dose
Pf growth 96h = P. falciparum growth inhibition at 96 hour, primary screen for plastid delayed-death inhibitors; AID 504834; Potency, µM (highest dose often 28.7 µM), most hits filed as inhibitors; 320,000 tested, 6.9% active; P. falciparum luciferase reporter growth, 96 h
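Infected RBCs, 2% Hct / 0.05% parasitemia final; luciferase-reporter P. falciparum; cpd 96 h, 37 C, 5% CO2; luciferase detection reagent; luminescence.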
Hits are given with their value; – = inactive; ? = inconclusive; · = not tested or not shown; ! = not confirmed by another sample. Compounds with a hit are over-represented: about 21% of the library has one in this group of screens. Unless noted, calls follow the shape of the dose curve; as a rule, active = well fitted inhibition curve with a large enough effect; inconclusive = small, poorly fitted or top-dose-only effect, or another doubt; inactive = no such curve, though single readings can be large or run the other way.

SMILES | HCV inhibitor | Shiga inhibitor | HCMV inh | Pf growth 48h | CHX counter | Pf growth 96h
Cc1ccc(NC(=O)CN2C(=O)c3ccccc3Sc3ccc(C(=O)N4CCOCC4)cc32)c(Cl)c1 | · | · | – | · | · | ·
CC1CCCCN1C(=O)CSc1nc2c(c(=O)n(C)c(=O)n2C)n1C (stereo unspecified) | – | – | – | – | – | –
CCCn1nnnc1NCc1ccc(N(CC)CC)cc1 | – | – | – | – | – | –
Cc1ccc(C)c(NS(=O)(=O)c2ccc(-c3cnc(C4CC4)o3)cc2)c1 | ? | – | -82 | ? | – | ?
C=CCN1C=C(C(=O)OCC)C(=O)CC1 | · | · | – | · | · | ·
CNc1ccccc1C(=O)OCC(=O)N(CCOC)c1c(N)n(CC(C)C)c(=O)[nH]c1=O | – | · | – | – | · | –
Cn1c(N2CCN(C(=O)Nc3ccc(F)cc3)CC2)nc2ccccc21 | ? | – | – | ? | – | –
CCOC(=O)C1CCN(C(=O)Cn2ncc3c4ccccc4n(Cc4ccc(F)cc4)c3c2=O)CC1 | · | · | – | · | · | ·
CC(C)n1ncc2c(C(=O)Nc3ccc(S(N)(=O)=O)cc3)cc(C3CC3)nc21 | – | · | – | ? | · | ?
Cc1cc(NC(=O)Cn2nnc3sc4c(c3c2=O)CCC(C(C)(C)C)C4)no1 (stereo unspecified) | 11.2µM | – | ? | 10.4µM | – | –
Nc1nc(NC(=O)CCC(=O)O)nn1-c1ccccc1 | – | – | – | – | – | –
CCCC(=O)Nc1cccc(-c2cn3cccnc3n2)c1 | – | – | – | – | 22.9 | ?
COc1ccc(-c2ccc(CCC(=O)O)n2-c2ccccc2O)cc1 | – | 79 | – | – | 47 | –
CN1CCN(C(=O)c2ccc(NS(=O)(=O)c3cccc([N+](=O)[O-])c3)cc2)CC1 | – | · | – | – | · | –
Cc1ccc(S(=O)(=O)N2CCN(C(=O)COC(=O)CC(C)c3ccccc3)CC2)c(C)c1 (stereo unspecified) | – | · | – | ? | · | –
COc1ccc(CNC(=O)CCc2c(C)nn(-c3ccc(N4CCCC4)nn3)c2C)c(OC)c1 | · | · | – | · | · | ·
CCOc1ccccc1N1CCN(C(=O)CCCN2C(=O)c3cccc4cccc(c34)C2=O)CC1 | ? | – | ? | ? | – | 9.3µM
O=C(CNS(=O)(=O)c1cccs1)Nc1ccc2c(c1)OCCO2 | – | 90 | – | – | 43 | –
Nc1ccc(-c2nc3nc(N)nc(N)c3nc2-c2ccc(N)cc2)cc1 | – | – | – | 10µM | – | ?
Nc1ccc(S(=O)(=O)NC(Cc2ccccc2)C(=O)O)cc1 (stereo unspecified) | – | – | – | – | – | –
CCOc1ccc(-n2c(C)cc(/C=N/Nc3nc(C)cc(=O)[nH]3)c2C)cc1 | – | – | – | 1.65µM | – | ?
O=C(N/N=C/c1ccncc1)c1ccc(NC(=O)c2ccc(Cl)cc2)cc1 | – | – | ? | ? | – | –
CCCCn1c(N)c(N(CCOC)C(=O)COC(=O)COc2c(C)cc(C)cc2C)c(=O)[nH]c1=O | – | · | – | – | · | –
Cc1nc2c(-c3ccccc3)c(C)nn2c(C)c1CCC(=O)N1CCN(c2ccc(F)cc2)CC1 | · | · | – | · | · | ·
COCCn1c(=NC(=O)c2ccc(S(=O)(=O)N3CCOCC3)cc2)sc2cc(S(N)(=O)=O)ccc21 | ? | – | – | ? | – | 8.3µM
SMILES | HCV inhibitor | Shiga inhibitor | HCMV inh | Pf growth 48h | CHX counter | Pf growth 96h
NC(=O)C1CCN(c2nc(C3CC3)nc3c2nnn3Cc2ccccc2)CC1 | ? | – | – | 13µM | – | ?
CSc1ccccc1C(=O)Nc1nc2ccccc2c(=O)[nH]1 | ? | 80 | – | – | 32 | –
O=C(NC1CCCc2ccccc21)c1ccccn1 (stereo unspecified) | – | – | – | – | – | –
Clc1cccc(N/N=C/c2ccncc2)c1 | – | – | – | 2.6µM | 31 | –
CCN1CCN(c2ccc(S(=O)(=O)N3CCCCC3)cc2N)CC1 | – | · | ? | – | · | –
CCOc1ccccc1NC(=O)Cn1c(=O)n(Cc2ccco2)c(=O)c2ccc(C(=O)NC3CCCC3)cc21 | · | · | – | · | · | ·
Cc1ccc(C)c(Nc2c([N+](=O)[O-])ccc3nonc23)c1 | – | – | – | – | – | –
O=c1[nH]c(Cc2cccs2)nc2ccccc12 | – | – | – | ? | – | –
COC(=O)c1c(Cc2ccccc2Cl)c[nH]c1C | – | – | -67 | ? | – | ?
CCNC(=S)NNC(=O)c1csc(C(C)C)c1 | – | 77 | – | – | 51 | –
O=C(N/N=C/c1ccc(O)c(O)c1)c1cccc(S(=O)(=O)N2CCCCC2)c1 | – | – | – | – | – | –
Cc1cc(/C=C2\SC(=S)NC2=O)c(C)n1-c1ccccc1 | – | 58 | – | – | 44 | –
COC(=O)N/N=C/c1cn(Cc2ccccc2Cl)c2ccccc12 | – | – | ? | – | – | –
Cc1ccc(NC(=O)C2CCCN2S(=O)(=O)c2cccc3nsnc23)cc1Cl (stereo unspecified) | · | · | – | · | · | ·
CCN(CC)C(=O)CSc1ncccc1-c1nc2ccccc2[nH]1 | ? | – | ? | – | 17.0 | –
CC(C)Cn1c(C(C)C)nc([N+](=O)[O-])c1Sc1ccc(Cl)cn1 | ? | – | – | 9.28µM | – | 9.28µM
O=C(CSc1ccccn1)Nc1cccc([N+](=O)[O-])c1 | – | 34.2 | – | – | 32.3 | –
COc1ccc(OCC(=O)Nc2ccccc2OC)cc1 | – | – | – | · | – | ?
Cc1ccc(NC(=O)C(NC2CCCc3ccccc32)c2ccccc2)cc1Cl (stereo unspecified) | – | – | – | ? | 26.0 | ?
COc1ccc(NC(=O)CN(C)C(=O)C(Sc2ccccc2)c2ccccc2)cc1 (stereo unspecified) | ? | · | -72 | ? | · | ?
CC(C)CCNC(=O)c1c(CSc2ccccc2)noc1C(=O)NCc1ccccc1 | – | – | – | ? | – | 13µM
CC(=O)N[C@@H]1C=C[C@@H](CC(=O)NCc2ccc(Cl)cc2)O[C@@H]1CO | · | · | – | · | · | ·
O=C(Oc1ccc2cccc(OC(=O)N3CCOCC3)c2c1)N1CCOCC1 | – | – | – | · | – | ?
COc1ccccc1NC(=S)NCCSc1ccc(Cl)cc1 | – | – | – | – | – | ?
Fc1ccc(-c2cnc(-c3cccs3)o2)cc1 | – | 134.5 | – | – | 42.0 | –
Cc1ccccc1C(=O)Nc1sc(C)c(C)c1C(=O)c1ccccc1 | ? | – | – | ? | – | ?
CCOC(=O)n1c(=O)oc2cc(S(=O)(=O)N3CCOCC3)ccc21 | – | – | – | – | – | ·
Cn1nnnc1SCCNCc1cc(Br)ccc1OCc1ccccc1Cl | · | · | -68.7 | · | · | ·
Cc1cc(OCC(=O)N2CCOCC2)c(C(C)C)cc1Cl | – | – | – | – | – | ·
Cc1nn(-c2ccccc2)c2c1N(CC(=O)N1CCN(c3ccc(Cl)cc3)CC1)C(=O)CS2 | · | · | – | · | · | ·
